Assay results from the supplement of paper PMC6522484.
± gives the standard deviation of the averaged measurements.

Experiments:
DLD1 [1] = assay: cell viability (CellTiter-Glo) relative to plate median (fraction of plate median); higher = more viable cells; settings: 5 µM; treatment time 24 h; reporter: 7TFP
Method in brief: (§1)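 Per-well firefly luciferase or CellTiterGlo luminescence, normalised to the plate median, is what is reported. It was measured in colorectal cancer cells with stable lentiviral TCF/Wnt firefly luciferase reporters after a 24 h treatment with library compounds at a final 5 µM. The mean of two independent replicates is given.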

HCT116 = assay: as above; settings: 5 µM; treatment time 24 h; reporter: TCF4/Wnt
Method in brief: as §1

SW480 [2] = assay: as above; settings: 5 µM; treatment time 24 h; reporter: 7TFP
Method in brief: as §1

DLD1 [3] = assay: TCF/Wnt firefly luciferase reporter signal relative to plate median (fraction of plate median); higher = higher Wnt reporter signal; settings: 5 µM; treatment time 24 h; reporter: 7TFP
Method in brief: as §1

SW480 [4] = assay: as above; settings: 5 µM; treatment time 24 h; reporter: 7TFP
Method in brief: as §1

| SMILES | cell viability (DLD1 [1]) | cell viability (HCT116) | cell viability (SW480 [2]) | TCF/Wnt firefly luciferase reporter signal (DLD1 [3]) | TCF/Wnt firefly luciferase reporter signal (SW480 [4]) |
| --- | --- | --- | --- | --- | --- |
| CC(=O)O[C@@H]1CO[C@H]2O[C@H]3[C@@H](C(C=O)=C[C@H](O)[C@@H]4C5=C(C(C)C)CC[C@]5(C)CC[C@@]34C)[C@@]2(O)C1=O [Striatal B] | 1 ± 0.17 | 0.89 ± 0.16 | 1.05 ± 0.021 | 1 ± 0.16 | 1.025 ± 0.0071 |
| CCS(=O)(=O)CCn1c([N+](=O)[O-])cnc1C | 0.965 ± 0.019 | 0.975 ± 0.014 | 1.01 ± 0.032 | 0.869 ± 0.0028 | 0.862 ± 0.059 |
| CC(=O)OCC(=O)[C@H]1CC[C@H]2[C@@H]3CC=C4C[C@@H](O)CC[C@]4(C)[C@H]3CC[C@]12C | 1.04 ± 0.05 | 1.03 ± 0.057 | 1.04 ± 0.028 | 1.01 ± 0.13 | 0.975 ± 0.064 |
| CC(C)=CCC/C(C)=C\CO | 0.992 ± 0.082 | 1.02 ± 0.042 | 1.1 ± 0.05 | 0.999 ± 0.016 | 0.964 ± 0.046 |
| CC(=O)NCCc1ccc(O)cc1 [N-Acetyl-tyramine] | 0.951 ± 0.017 | 0.985 ± 0.092 | 0.991 ± 0.0071 | 1.13 ± 0.042 | 1.05 ± 0.035 |
| COc1cc2cc3c4cc(OC)c(OC)cc4cc[n+]3c(C)c2cc1OC | 1 ± 0.067 | 0.959 ± 0.013 | 0.9305 ± 0.00071 | 1.05 ± 0.16 | 1.01 ± 0.097 |
| Cc1onc(-c2ccccc2)c1-c1ccc(S(N)(=O)=O)cc1 | 0.844 ± 0.058 | 1.02 ± 0.03 | 1.05 ± 0.1 | 0.91 ± 0.044 | 0.956 ± 0.17 |
| CCCCN1CCCCC1C(=O)Nc1c(C)cccc1C (stereo not given) | 1.02 ± 0.055 | 0.949 ± 0.071 | 1.06 ± 0.042 | 0.901 ± 0.081 | 0.887 ± 0.047 |
| O=C(O)/C=C/C=C/c1ccccc1 | 0.976 ± 0.16 | 0.9625 ± 0.0092 | 0.98 ± 0.0057 | 0.906 ± 0.028 | 0.729 ± 0.071 |
| Nc1ccc(S(=O)(=O)NC(=O)c2ccccc2)cc1 | 1.07 ± 0.12 | 0.954 ± 0.12 | 1.11 ± 0.064 | 0.875 ± 0.15 | 1.02 ± 0.014 |
| NS(=O)(=O)c1cc2c(cc1C(F)(F)F)NC(Cc1ccccc1)NS2(=O)=O (stereo not given) | 0.992 ± 0.04 | 0.969 ± 0.058 | 0.9875 ± 0.0035 | 0.836 ± 0.075 | 0.885 ± 0.064 |
| CN1CCN(C2=Nc3ccccc3Oc3ccc(Cl)cc32)CC1 | 0.901 ± 0.22 | 0.971 ± 0.055 | 0.927 ± 0.0028 | 0.898 ± 0.21 | 0.89 ± 0.12 |
| CC1(C)O[C@@H]2C[C@H]3[C@@H]4CCC5=CC(=O)CC[C@]5(C)[C@@]4(F)[C@@H](O)C[C@]3(C)[C@]2(C(=O)CCl)O1 | 0.921 ± 0.12 | 0.925 ± 0.074 | 0.977 ± 0.061 | 0.927 ± 0.042 | 1.01 ± 0.066 |
